Measurements as given in PubChem BioAssay AID1159580 (chemical genetic matrix, 2015).
Among all 5,500 compounds or so, about 2,000 (36%) were called active. Not shown: some 18% with an inconclusive outcome. No stated cut-off is given here; in the data, active means normalized growth mostly below about 0.91 (no sharp cut-off); inconclusive means no clear call, values can overlap the other calls; inactive means mostly above about 0.92. This is one part of the list.

Test: chemical genetic growth profiling, strain panel (AID 1159580);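 further: tested at 20 µM; growth read once vehicle control cultures reached saturation at 30 °C; 1 = growth at the plate median or of vehicle wells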
Settings: S. cerevisiae deletion strains, growth OD
[1] = locus YAR019C, strain CDC15, stronger effect = lower value
[2] = locus YBL105C, strain PKC1, stronger effect = lower value
[3] = locus YBR135W, strain CKS1, stronger effect = lower value
[4] = locus YBR136W, strain MEC1, stronger effect = lower value
[5] = locus YBR160W, strain CDC28, stronger effect = lower value
[6] = locus YDL017W, strain CDC7, stronger effect = lower value
[7] = locus YDL028C, strain MPS1, stronger effect = lower value
[8] = locus YDL101C, strain DUN1, stronger effect = lower value
[9] = locus YDL108W, strain KIN28, stronger effect = lower value
[10] = locus YDL132W, strain cdc53, stronger effect = lower value
[11] = locus YDL214C, strain PRR2, stronger effect = lower value
[12] = locus YDR052C, strain DBF4, stronger effect = lower value
[13] = locus YDR054C, strain cdc34, stronger effect = lower value
[14] = locus YDR226W, strain ADK1, stronger effect = lower value
[15] = locus YDR477W, strain SNF1, stronger effect = lower value
[16] = locus YER123W, strain YCK3, stronger effect = lower value
[17] = locus YER133W, strain GLC7, stronger effect = lower value
[18] = locus YFL009W, strain cdc4, stronger effect = lower value
[19] = locus YFL029C, strain CAK1, stronger effect = lower value
[20] = locus YFR003C, strain YPI1, stronger effect = lower value
[21] = locus YFR019W, strain FAB1, stronger effect = lower value
[22] = locus YFR028C, strain CDC14, stronger effect = lower value
[23] = locus YGR040W, strain KSS1, stronger effect = lower value
[24] = locus YGR052W, strain FMP48, stronger effect = lower value
[25] = locus YGR092W, strain DBF2, stronger effect = lower value
[26] = locus YHR030C, strain SLT2, stronger effect = lower value
[27] = locus YHR079C, strain IRE1, stronger effect = lower value
[28] = locus YHR082C, strain KSP1, stronger effect = lower value
[29] = locus YHR205W, strain SCH9, stronger effect = lower value
[30] = locus YIL147C, strain SLN1, stronger effect = lower value
[31] = locus YJL095W, strain BCK1, stronger effect = lower value
[32] = locus YJL128C, strain PBS2, stronger effect = lower value
[33] = locus YJL157C, strain FAR1, stronger effect = lower value
[34] = locus YJR016C, strain ILV3, stronger effect = lower value
[35] = locus YJR066W, strain TOR1 (second series), stronger effect = lower value
[36] = locus YJR066W, strain TOR1, stronger effect = lower value
[37] = locus YKL048C, strain ELM1, stronger effect = lower value
[38] = locus YKL067W, strain YNK1, stronger effect = lower value
[39] = locus YKL101W, strain HSL1, stronger effect = lower value
[40] = locus YKL193C, strain SDS22, stronger effect = lower value
[41] = locus YKL203C, strain TOR2, stronger effect = lower value
[42] = locus YLR113W, strain HOG1, stronger effect = lower value
[43] = locus YLR133W, strain CKI1, stronger effect = lower value
[44] = locus YLR403W, strain SFP1, stronger effect = lower value
[45] = locus YML070W, strain DAK1, stronger effect = lower value
[46] = locus YMR001C, strain CDC5, stronger effect = lower value
[47] = locus YMR205C, strain PFK2 (second series), stronger effect = lower value
[48] = locus YMR277W, strain FCP1, stronger effect = lower value
[49] = locus YNL006W, strain LST8, stronger effect = lower value
[50] = locus YNL020C, strain ARK1, stronger effect = lower value
[51] = locus YNL161W, strain CBK1, stronger effect = lower value
[52] = locus YNL183C, strain NPR1, stronger effect = lower value
[53] = locus YNL207W, strain RIO2, stronger effect = lower value
[54] = locus YNL222W, strain SSU72, stronger effect = lower value
[55] = locus YNL307C, strain MCK1 (second series), stronger effect = lower value
[56] = locus YOL078W, strain AVO1, stronger effect = lower value
[57] = locus YOL136C, strain PFK27, stronger effect = lower value
[58] = locus YOR061W, strain CKA2, stronger effect = lower value
[59] = locus YOR119C, strain RIO1, stronger effect = lower value
[60] = locus YOR231W, strain MKK1, stronger effect = lower value
[61] = locus YOR329C, strain SCD5, stronger effect = lower value
[62] = locus YPL031C, strain PHO85, stronger effect = lower value
[63] = locus YPL153C, strain RAD53, stronger effect = lower value
[64] = locus YPL204W, strain HRR25, stronger effect = lower value
[65] = locus YPL209C, strain IPL1, stronger effect = lower value
[66] = locus YPL256C, strain CLN2, stronger effect = lower value
[67] = locus YPR025C, strain CCL1, stronger effect = lower value
[68] = locus YPR106W, strain ISR1, stronger effect = lower value
[69] = locus YPR111W, strain DBF20, stronger effect = lower value
[70] = strain NNK1, stronger effect = lower value
[71] = strain TSCII, stronger effect = lower value
[72] = locus YAL040C, strain CLN3, stronger effect = lower value
[73] = locus YCL061C, strain MRC1 (second series), stronger effect = lower value
[74] = locus YDR363W, strain ESC2, stronger effect = lower value
[75] = locus YER002W, strain NOP16, stronger effect = lower value
[76] = locus YMR307W, strain GAS1, stronger effect = lower value
[77] = locus YNL128W, strain TEP1, stronger effect = lower value
[78] = locus YNL175C, strain NOP13, stronger effect = lower value
[79] = locus YNL197C, strain WHI3, stronger effect = lower value
[80] = locus YNL224C, strain SQS1, stronger effect = lower value
[81] = locus YOR083W, strain WHI5 (second series), stronger effect = lower value

Measured: normalized growth

OC(c1ccc(C(F)(F)F)cc1)c1cccc(C(F)(F)F)c1 (centres undefined)
inactive: [1] 0.972 | [2] 0.973 | [3] 0.973 | [4] 0.967 | [5] 0.969 | [6] 0.964 | [7] 0.974 | [8] 0.975 | [9] 0.968 | [10] 0.974 | [11] 0.985 | [12] 0.977 | [13] 0.974 | [14] 0.977 | [15] 0.999 | [16] 0.945 | [17] 0.992 | [18] 0.981 | [19] 0.962 | [20] 0.969 | [21] 1 | [22] 0.975 | [23] 0.984 | [24] 1 | [25] 0.948 | [26] 0.867 | [27] 0.885 | [28] 1.09 | [29] 0.949 | [30] 0.971 | [31] 0.953 | [32] 0.942 | [33] 1.01 | [34] 0.984 | [35] 1.04 | [36] 1.05 | [37] 0.977 | [38] 0.992 | [39] 0.97 | [40] 0.973 | [41] 1.02 | [43] 0.999 | [44] 1.04 | [45] 0.96 | [46] 0.973 | [47] 0.993 | [48] 0.974 | [49] 0.966 | [50] 0.998 | [51] 0.984 | [52] 1.01 | [53] 0.978 | [54] 0.973 | [55] 0.989 | [56] 0.974 | [57] 0.968 | [58] 1 | [59] 1.07 | [60] 0.92 | [61] 0.967 | [62] 0.978 | [63] 0.991 | [64] 0.959 | [65] 0.973 | [67] 0.968 | [68] 0.99 | [69] 1 | [70] 0.975 | [71] 0.975
active: [42] 0.789 | [66] 0.839

OC[C@H]1O[C@@H](n2cnc3cncnc32)[C@H](O)[C@@H]1O
inactive: [72] 1.01 | [73] 1.01 | [74] 1 | [75] 1.01 | locus YGR078C, strain PAC10, stronger effect = lower value 1.03 | locus YMR263W, strain SAP30, stronger effect = lower value 0.997 | [76] 1 | [77] 1.03 | [78] 1.02 | [79] 1 | [80] 1.02 | [81] 1.07

COc1ccccc1C(C[N+](=O)[O-])c1c(N)n(C)c(=O)n(C)c1=O (centres undefined)
active: [11] 0.583 | [15] 0.555 | [16] 0.374 | [17] 0.602 | [21] 0.263 | [23] 0.643 | [24] 0.512 | [25] 0.443 | [26] 0.302 | [27] 0.401 | [28] 0.559 | [29] 0.21 | [31] 0.33 | [33] 0.593 | [35] 0.133 | [36] 0.369 | [37] 0.654 | [38] 0.612 | [39] 0.621 | [41] 0.61 | [42] 0.382 | [43] 0.616 | [44] 0.49 | [45] 0.527 | [47] 0.679 | [50] 0.688 | [52] 0.381 | [55] 0.151 | [57] 0.485 | [59] 0.641 | [60] 0.468 | [62] 0.467 | [63] 0.546 | [64] 0.603 | [66] 0.348
inactive: [1] 0.942 | [2] 0.955 | [3] 0.954 | [4] 0.945 | [5] 0.953 | [6] 0.958 | [7] 0.948 | [8] 0.916 | [9] 0.945 | [10] 0.953 | [12] 0.962 | [13] 0.945 | [14] 0.954 | [18] 0.96 | [19] 0.933 | [20] 0.953 | [22] 0.956 | [30] 0.953 | [32] 0.941 | [34] 0.962 | [40] 0.963 | [46] 0.946 | [48] 0.956 | [49] 0.957 | [51] 0.957 | [53] 0.954 | [54] 0.956 | [56] 0.956 | [58] 0.678 | [61] 0.956 | [65] 0.95 | [67] 0.958 | [68] 0.961 | [69] 0.966 | [70] 0.953 | [71] 0.941

COc1ccccc1N1CCN(CCCNc2c(C)c(=O)n(C)c(=O)n2C)CC1
inactive: locus YAL013W, strain DEP1, stronger effect = lower value 1.02 | [72] 0.984 | [73] 0.998 | locus YDR150W, strain NUM1, stronger effect = lower value 1 | [74] 1.01 | [75] 0.999 | locus YGR229C, strain SMI1, stronger effect = lower value 1.04 | locus YJR075W, strain HOC1, stronger effect = lower value 1.01 | [76] 1.02 | [77] 1 | [78] 0.976 | [79] 0.985 | [80] 0.995 | locus YNL322C, strain KRE1, stronger effect = lower value 0.987 | [81] 0.978
